# Assay results taken from PubChem BioAssay (NCATS).
# Inconclusive results are not listed. Unmarked numbers belong to inactive results. Active and inactive are the calls of the source. Calls come from the whole dose curve; as a rule, active = well fitted curve in the direction sought with a large enough effect; inconclusive = small, poorly fitted or top-dose-only effect, or another doubt; inactive = no such curve, though single readings can be large; an effect the other way counts as inactive or inconclusive.
# Assay: qHTS of pediatric cancer cell lines to identify multiple opportunities for drug repurposing: Primary screen for TC32 cells (AID 1347089); note: % is set by controls: 0 for no effect and ±100 for the full control effect; nearly all actives have a fitted effect of over 60% in size
# Conditions: TC32 Ewing sarcoma viability, CellTiter-Glo luminescence, 48 h; series mostly up to 45.8 µM; activity change, negative = cytotoxic: at the top concentration
# Method in brief: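 Luminescent ATP read-out (CellTiter-Glo) of metabolically active TC32 cells after 48 h exposure. Concentration-response curves came from 11-point (MIPE, 0.78 nM–46 µM) or 8-point (NPC, 0.59 nM–46 µM) primary titrations; follow-up used 11 points.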
row,Structure (SMILES),"activity change, negative = cytotoxic"
1,Cc1c(N)c(=O)n(-c2ccccc2)n1C,-4.43%
2,CCC1C(=O)OCC1Cc1cncn1C (centres undefined),12.3%
3,c1ccc2sc(SN3CCOCC3)nc2c1,4.88%
4,CC(N)C(=O)OC(C)(C)Cc1ccc(Cl)cc1 (centres undefined),-5.69%
5,Nc1c(CC(=O)O)cccc1C(=O)c1ccc(Br)cc1,6.15%
6,CN1CC(=O)N/C1=N/C(=O)Nc1cccc(Cl)c1,10.8%
7,CCOC(=O)c1ccccc1O,12.4%
8,Nc1ccc(O)c(C(=O)O)c1,12.3%

# Assay: qHTS of pediatric cancer cell lines to identify multiple opportunities for drug repurposing: Primary screen for DAOY cells (AID 1347090);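 note: plate controls were DMSO for no effect and bortezomib for full effect; nearly all actives have a fitted effect of over 55% in size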
# Conditions: DAOY medulloblastoma viability, CellTiter-Glo luminescence, 48 h; series mostly up to 46 µM; activity change, negative = cytotoxic: at the top concentration
# Method in brief: (§1)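 Eight- or eleven-point concentration series, 48 h treatment at 37 degrees C in growth media; readout CellTiter-Glo luminescence. Potency and efficacy were taken from the concentration-response curves.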
row,Structure (SMILES),"activity change, negative = cytotoxic"
1,Cc1c(N)c(=O)n(-c2ccccc2)n1C,-2.15%
2,CCC1C(=O)OCC1Cc1cncn1C (centres undefined),13.3%
3,c1ccc2sc(SN3CCOCC3)nc2c1,6.84%
4,CC(N)C(=O)OC(C)(C)Cc1ccc(Cl)cc1 (centres undefined),-0.353%
5,Nc1c(CC(=O)O)cccc1C(=O)c1ccc(Br)cc1,-1.33%
6,CN1CC(=O)N/C1=N/C(=O)Nc1cccc(Cl)c1,2.77%
7,CCOC(=O)c1ccccc1O,7.42%
8,Nc1ccc(O)c(C(=O)O)c1,3.2%

# Assay: qHTS of pediatric cancer cell lines to identify multiple opportunities for drug repurposing: Primary screen for SJ-GBM2 cells (AID 1347091);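 note: plate controls were DMSO neutral control for no effect and bortezomib for full effect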
# Conditions: SJ-GBM2 viability, CellTiter-Glo luminescence, 48 h; series mostly up to 46 µM; activity change, negative = cytotoxic: at the top concentration
# Method in brief: as §1
row,Structure (SMILES),"activity change, negative = cytotoxic"
1,Cc1c(N)c(=O)n(-c2ccccc2)n1C,-3.31%
2,CCC1C(=O)OCC1Cc1cncn1C (centres undefined),9.18%
3,c1ccc2sc(SN3CCOCC3)nc2c1,0.053%
4,CC(N)C(=O)OC(C)(C)Cc1ccc(Cl)cc1 (centres undefined),3.58%
5,Nc1c(CC(=O)O)cccc1C(=O)c1ccc(Br)cc1,16.1%
6,CN1CC(=O)N/C1=N/C(=O)Nc1cccc(Cl)c1,28.7%
7,CCOC(=O)c1ccccc1O,9.25%
8,Nc1ccc(O)c(C(=O)O)c1,21.3%

# Assay: qHTS of pediatric cancer cell lines to identify multiple opportunities for drug repurposing: Primary screen for A673 cells (AID 1347092); note: nearly all actives have a fitted effect of over 45% in size; note: potency is the fitted concentration of half-maximal effect; for activity change, negative = cytotoxic: % is set by controls: 0 for no effect and ±100 for the full control effect
# Conditions: A673 Ewing sarcoma viability, CellTiter-Glo ATP luminescence, 48 h; series mostly up to 46 µM; activity change, negative = cytotoxic: at the top concentration
# Method in brief: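 Cell viability of A673 measured by CellTiter-Glo ATP luminescence after 48 hours compound exposure. Dilution series spanned 0.78 nM to 46 µM (MIPE, 11-point) or 0.59 nM to 46 µM (NPC, 8-point); bortezomib 2.3 uM positive control.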
Structure (SMILES),"activity change, negative = cytotoxic",Potency
Cc1c(N)c(=O)n(-c2ccccc2)n1C,-17.7%,–
CCC1C(=O)OCC1Cc1cncn1C (centres undefined),-7.03%,–
c1ccc2sc(SN3CCOCC3)nc2c1,-15.5%,–
CC(N)C(=O)OC(C)(C)Cc1ccc(Cl)cc1 (centres undefined),-10.4%,–
Nc1c(CC(=O)O)cccc1C(=O)c1ccc(Br)cc1,-5%,–
CN1CC(=O)N/C1=N/C(=O)Nc1cccc(Cl)c1,11.3%,–
CCOC(=O)c1ccccc1O,–,1 nM (active)
Nc1ccc(O)c(C(=O)O)c1,3.78%,–

# Assay: qHTS of pediatric cancer cell lines to identify multiple opportunities for drug repurposing: Primary screen for SK-N-MC cells (AID 1347093);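 note: plate controls were DMSO neutral control for no effect and bortezomib for full effect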
# Conditions: SK-N-MC viability, CellTiter-Glo luminescence, 48 h; series mostly up to 46 µM; activity change, negative = cytotoxic: at the top concentration
# Method in brief: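 Metabolically active cells were quantified by ATP-dependent luminescence (CellTiter-Glo, 15 min at room temperature) following 48 h treatment. Cells had been plated at 500-1,000 per well and settled for 5 h beforehand.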
row,Structure (SMILES),"activity change, negative = cytotoxic"
1,CC(N)C(=O)OC(C)(C)Cc1ccc(Cl)cc1 (centres undefined),2.88%
2,Nc1c(CC(=O)O)cccc1C(=O)c1ccc(Br)cc1,-0.419%
3,CN1CC(=O)N/C1=N/C(=O)Nc1cccc(Cl)c1,11%
4,CCOC(=O)c1ccccc1O,-13.5%

# Assay: qHTS of pediatric cancer cell lines to identify multiple opportunities for drug repurposing: Primary screen for BT-37 cells (AID 1347094);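 note: plate controls were DMSO for no effect and bortezomib for full effect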
# Conditions: BT-37 viability, CellTiter-Glo luminescence, 48 h; series mostly up to 57.3 µM; activity change, negative = cytotoxic: at the top concentration
# Method in brief: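 Cells seeded at 500-1,000 cells/well in growth media, rested 5 hours at 37 degrees C, 5% CO2, then dosed; MIPE compounds at 11-point (from 0.78 nM) and NPC at 8-point (from 0.59 nM) final concentrations. Viability by CellTiter-Glo luminescence after 48 hours.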
row,Structure (SMILES),"activity change, negative = cytotoxic"
1,Cc1c(N)c(=O)n(-c2ccccc2)n1C,-4.05%
2,CCC1C(=O)OCC1Cc1cncn1C (centres undefined),13.4%
3,c1ccc2sc(SN3CCOCC3)nc2c1,3.02%
4,CC(N)C(=O)OC(C)(C)Cc1ccc(Cl)cc1 (centres undefined),-0.964%
5,Nc1c(CC(=O)O)cccc1C(=O)c1ccc(Br)cc1,7.2%
6,CN1CC(=O)N/C1=N/C(=O)Nc1cccc(Cl)c1,12.5%
7,CCOC(=O)c1ccccc1O,-21.6%
8,Nc1ccc(O)c(C(=O)O)c1,6.48%
